Binding signal data for 29 sequences are collected here from article PMC7819943, “Rice protein-binding microarrays: a tool to detect cis-acting elements near promoter regions in rice”.

In all, about 35,000 sequences were measured (“fluorescence intensity (a.u.)”: median about 10,000, highest 2% from about 52,000 on). Shown is part of a subset that was picked to be rich in the highest values.

The target in this test is T1, OsWOX13 (Oryza sativa, UniProt Q5QMM3 1-267).
T1 sequence: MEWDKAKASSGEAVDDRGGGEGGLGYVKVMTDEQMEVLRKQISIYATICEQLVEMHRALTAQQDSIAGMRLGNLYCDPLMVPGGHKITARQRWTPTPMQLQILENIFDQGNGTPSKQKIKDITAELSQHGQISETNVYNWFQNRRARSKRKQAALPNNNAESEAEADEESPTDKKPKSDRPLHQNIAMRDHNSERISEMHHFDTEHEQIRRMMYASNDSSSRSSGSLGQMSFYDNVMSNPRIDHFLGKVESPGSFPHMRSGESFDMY
Put plainly: protein-binding microarray (RPBM); PBS, 2% BSA, 51.3 ng/ul salmon testes DNA, 50 uM zinc acetate, 200 nM TF, 25 C, 1 h; high values mean tight binding. To be noted: protein: recombinant; tags: N-terminal polyhistidine and DsRed monomer fusion (pET32a); label: CyDye5-dUTP incorporated in the synthesized complementary strand; 3' TTTTT single-stranded linker to array surface; dsDNA, one strand shown. In a few lines:
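In PBS with 2% BSA, salmon testes DNA and 50 µM zinc acetate, 200 nM protein was incubated on a custom Agilent array at 25 °C for 1 h and then washed off. The array had been made double-stranded by primer extension with Cy5-dUTP and blocked with 2% BSA. The proteins were transcription factors fused N-terminally to polyhistidine and DsRed, expressed in E. coli BL21-CodonPlus and purified on Ni–NTA. The binding signal is per-feature fluorescence intensity (arbitrary units) from an Axon 4000B scanner.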
“TATCACTAATAATTTAGCTCAGTTTGACAAGACGGATATCCGGAGTCACCTAGTGCAG”: the binding signal was 4380 fluorescence intensity (a.u.).

“AGCTCTGATTGAATTAGCTAATTATGGTTGCACGTCTAAGCGGAGTCACCTAGTGCAG”: the binding signal was 59600 fluorescence intensity (a.u.).

As to “CATAATGATTGCGTTGAACGTTGGTTGCTTGATCATCTTTCGGAGTCACCTAGTGCAG”, the binding signal is 18600 fluorescence intensity (a.u.).

As for “TAACTAATTACCAAACAGATCGTACCCCACCATAAGAATCCGGAGTCACCTAGTGCAG”, the binding signal was 29200 fluorescence intensity (a.u.).

“CTGATGATTCACCCATGATCGATTGCTCGATCCGTTTAAGCGGAGTCACCTAGTGCAG”: the binding signal was 3710 fluorescence intensity (a.u.).

Take “AAATAAATTAATATAACTTATAAAGCAGCTTTTGTATAATCGGAGTCACCTAGTGCAG”: the binding signal was 13600 fluorescence intensity (a.u.).

As for “TTAATTGTAAGTTTAACTATTGCTACTTCGCTTGCAGCGTCGGAGTCACCTAGTGCAG”, the binding signal is 13600 fluorescence intensity (a.u.).

As to “TTGATTGATTTGTTTGCACTCCATGAAATAAGTGAGGGCTCGGAGTCACCTAGTGCAG”, the binding signal is 65200 fluorescence intensity (a.u.).

On to “TAGGTGATTAGTTGATTAATTAATCTTGAGCTCCTCCTAACGGAGTCACCTAGTGCAG”, for which the binding signal is 58800 fluorescence intensity (a.u.).

Take “TTATTAATTTGTAATAGGTGTATTTCGGTCTTATTAAACTCGGAGTCACCTAGTGCAG”: the binding signal is 19600 fluorescence intensity (a.u.).

For the sequence “CATCTAATTTAAATTTAAATGTTTTAAAAGATAGAGACGTCGGAGTCACCTAGTGCAG”, the binding signal was 52400 fluorescence intensity (a.u.).

Take “AGTTAATAACAAGAAATTATTCATTTAAATTTAGGGCAAACGGAGTCACCTAGTGCAG”: the binding signal was 9460 fluorescence intensity (a.u.).

Turning to “AAAATTACAGTCTTATTTAACTAAAATTACATATGTAAATCGGAGTCACCTAGTGCAG”, the binding signal was 5170 fluorescence intensity (a.u.).

For the sequence “TTCAAATTTAATGCAAAGATTAAGTTGATGAGAAACGACGCGGAGTCACCTAGTGCAG”, the binding signal is 6640 fluorescence intensity (a.u.).

“CACAGACACATTTGGTTAATTACATACCTTGTACACTTCACGGAGTCACCTAGTGCAG”: the binding signal was 6260 fluorescence intensity (a.u.).

“TTAATTGGATATATGATGTTGCAAATTTGCCTATTCAGAACGGAGTCACCTAGTGCAG”: the binding signal was 27000 fluorescence intensity (a.u.).

For “GGTTAATTTGACATAAACAGCGTCAGAAATGTAGTTCATGCGGAGTCACCTAGTGCAG”, the binding signal was 57900 fluorescence intensity (a.u.).

Regarding “TTTCAGTTATTTCCTAATTATATTTCTATATGGACTTAGTCGGAGTCACCTAGTGCAG”, the binding signal was 9980 fluorescence intensity (a.u.).

With “TTTCTTTTGAAATTGATTACAATCTACATAAGGAGAGTCGCGGAGTCACCTAGTGCAG”, the binding signal is 16500 fluorescence intensity (a.u.).

Regarding “CTGCTTAATTACTTCAGCCTTTACACATCAGCATATCATACGGAGTCACCTAGTGCAG”, the binding signal is 8250 fluorescence intensity (a.u.).

With “GTGTATCATCTAGGTCCTAAATTGACACATCCCCTCTAGGCGGAGTCACCTAGTGCAG”, the binding signal is 10100 fluorescence intensity (a.u.).

In the case of “GATAATGGCCCTTAAATTGATTGCAACTCACGGTGATACACGGAGTCACCTAGTGCAG”, the binding signal is 44800 fluorescence intensity (a.u.).

With “CACTATTAATTGTGCTTAGAGCAAGTTTAATAGTGTAGCCCGGAGTCACCTAGTGCAG”, the binding signal is 9860 fluorescence intensity (a.u.).

As to “AATGATTGAAGGATATCCATTTGAATGATGGTATGCTTTACGGAGTCACCTAGTGCAG”, the binding signal was 43000 fluorescence intensity (a.u.).

In the case of “AATCAAATCATCTCATCAAAGTCCAATCCCGCTAGCTCCACGGAGTCACCTAGTGCAG”, the binding signal was 9000 fluorescence intensity (a.u.).

Regarding “ATTGATGATTGAAATTTGCTGTGCAAATCGAGAACTGAAGCGGAGTCACCTAGTGCAG”, the binding signal is 53500 fluorescence intensity (a.u.).

Take “GGGAGAGAATGTGCTAATTAATTGCATGCATGCATGCACGCGGAGTCACCTAGTGCAG”: the binding signal was 12000 fluorescence intensity (a.u.).

Turning to “TCAGTATGTGATTGATTGAAAACTGAAATGGTAGACATACCGGAGTCACCTAGTGCAG”, the binding signal was 53400 fluorescence intensity (a.u.).

Turning to “GTGACTGACTGATGATAAATTTGATAATACGCGTCGTTAGCGGAGTCACCTAGTGCAG”, the binding signal is 63100 fluorescence intensity (a.u.).
